# “And” between values parts separate entries of the source, which are not always exact repeats. Equal entries are not always repeated. Screen size: about 5,500 compounds; about 2,000 (36%) were called active. Roughly 18% stayed inconclusive and do not appear here. This is one part of the list. Values without a mark were called inactive. No stated cut-off is given here; in the data, active means normalized growth mostly below about 0.91 (no sharp cut-off); inconclusive means no clear call, values can overlap the other calls; inactive means mostly above about 0.92.
# Assay: chemical genetic growth profiling, strain panel (AID 1159580);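 further: tested at 20 µM; growth read once vehicle control cultures reached saturation at 30 °C; 1 = growth at the plate median or of vehicle wells; lower values mean less growth of the strain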
# Settings: S. cerevisiae deletion strains, growth OD
compound,measurement,setting,value
CC(=O)N(O)CCCCCNC(=O)CCC(=O)N(O)CCCCCNC(=O)CCC(=O)N(O)CCCCCN,normalized growth,"locus YAL013W, strain DEP1, active compounds read low",0.997
same,normalized growth,"locus YAL021C, strain ccr4, active compounds read low",0.959
same,normalized growth,"locus YAL026C, strain drs2, active compounds read low",1
same,normalized growth,"locus YAL030W, strain snc1, active compounds read low",1
same,normalized growth,"locus YBL061C, strain skt5, active compounds read low",1
same,normalized growth,"locus YBR009C, strain hhf1, active compounds read low",1
same,normalized growth,"locus YBR021W, strain FUR4, active compounds read low",0.845 (active)
same,normalized growth,"locus YBR023C, strain chs3, active compounds read low",1.02
same,normalized growth,"locus YBR171W, strain sec66, active compounds read low",1.01
same,normalized growth,"locus YBR229C, strain ROT2, active compounds read low",1.01
same,normalized growth,"locus YBR231C, strain swc5, active compounds read low",0.967
same,normalized growth,"locus YBR279W, strain paf1, active compounds read low",0.99
same,normalized growth,"locus YCL011C, strain gbp2, active compounds read low",1.04
same,normalized growth,"locus YCL016C, strain dcc1, active compounds read low",1.03
same,normalized growth,"locus YCL029C, strain bik1, active compounds read low",1.04
same,normalized growth,"locus YCL069W, strain vba3, active compounds read low",0.994
same,normalized growth,"locus YCR088W, strain abp1, active compounds read low",1.02
same,normalized growth,"locus YDL005C, strain med2, active compounds read low",1.01
same,normalized growth,"locus YDL035C, strain GPR1, active compounds read low",0.987
same,normalized growth,"locus YDL040C, strain nat1, active compounds read low",1
same,normalized growth,"locus YDL074C, strain BRE1, active compounds read low",0.907
same,normalized growth,"locus YDL101C, strain DUN1, active compounds read low",1.01
same,normalized growth,"locus YDL185W, strain tfp1, active compounds read low",0.967
same,normalized growth,"locus YDL192W, strain arf1, active compounds read low",1.01
same,normalized growth,"locus YDR001C, strain nth1, active compounds read low",1.03
same,normalized growth,"locus YDR069C, strain doa4, active compounds read low",0.978
same,normalized growth,"locus YDR101C, strain arx1, active compounds read low",1.04
same,normalized growth,"locus YDR137W, strain rgp1, active compounds read low",1.12
same,normalized growth,"locus YDR150W, strain NUM1, active compounds read low",1.01
same,normalized growth,"locus YDR159W, strain sac3, active compounds read low",1.05
same,normalized growth,"locus YDR162C, strain NBP2, active compounds read low",0.997
same,normalized growth,"locus YDR195W, strain ref2",1.03
same,normalized growth,"locus YDR297W, strain sur2, active compounds read low",0.997
same,normalized growth,"locus YDR318W, strain mcm21, active compounds read low",1.02
same,normalized growth,"locus YDR334W, strain swr1, active compounds read low",0.998
same,normalized growth,"locus YDR335W, strain msn5, active compounds read low",0.987
same,normalized growth,"locus YDR388W, active compounds read low",1.02
same,normalized growth,"locus YDR392W, strain spt3, active compounds read low",1.2
same,normalized growth,"locus YDR502C, strain sam2, active compounds read low",1.04
same,normalized growth,"locus YEL003W, strain gim4, active compounds read low",0.961
same,normalized growth,"locus YEL037C, strain rad23, active compounds read low",0.997
same,normalized growth,"locus YEL061C, strain CIN8 (second series), active compounds read low",1.01
same,normalized growth,"locus YEL061C, strain CIN8, active compounds read low",1.01
same,normalized growth,"locus YER015W, strain faa2, active compounds read low",0.944
same,normalized growth,"locus YER016W, strain bim1, active compounds read low",1.01
same,normalized growth,"locus YER110C, active compounds read low",1.01
same,normalized growth,"locus YER111C, strain swi4, active compounds read low",0.973
same,normalized growth,"locus YER155C, strain BEM2 (second series), active compounds read low",1.06
same,normalized growth,"locus YER155C, strain BEM2, active compounds read low",1.04
same,normalized growth,"locus YER167W, strain BCK2, active compounds read low",1.05
same,normalized growth,"locus YFR010W, strain ubp6, active compounds read low",0.986
same,normalized growth,"locus YGL078C, strain dbp3, active compounds read low",1.07
same,normalized growth,"locus YGL086W, strain mad1, active compounds read low",1.01
same,normalized growth,"locus YGL167C, strain pmr1, active compounds read low",0.978
same,normalized growth,"locus YGL173C, strain kem1, active compounds read low",0.99
same,normalized growth,"locus YGL227W, strain vid30, active compounds read low",1.02
same,normalized growth,"locus YGL240W, strain doc1, active compounds read low",1.01
same,normalized growth,"locus YGL248W, strain PDE1, active compounds read low",0.987
same,normalized growth,"locus YGL253W, strain hxk2, active compounds read low",0.989
same,normalized growth,"locus YGR078C, strain PAC10, active compounds read low",0.983
same,normalized growth,"locus YGR135W, strain pre9, active compounds read low",0.994
same,normalized growth,"locus YGR252W, strain gcn5, active compounds read low",0.771
same,normalized growth,"locus YHR013C, strain ard1, active compounds read low",0.984
same,normalized growth,"locus YHR027C, strain rpn1, active compounds read low",0.94
same,normalized growth,"locus YHR030C, strain SLT2, active compounds read low",1.02 and 1.05
same,normalized growth,"locus YHR079C, strain IRE1 (second series), active compounds read low",1.02
same,normalized growth,"locus YHR079C, strain IRE1, active compounds read low",1.05
same,normalized growth,"locus YHR094C, strain hxt1, active compounds read low",1.02
same,normalized growth,"locus YHR129C, strain ARP1, active compounds read low",1.01
same,normalized growth,"locus YHR142W, strain chs7, active compounds read low",0.981
same,normalized growth,"locus YHR200W, strain rpn10, active compounds read low",1.03
same,normalized growth,"locus YIL066C, strain RNR3, active compounds read low",1.01
same,normalized growth,"locus YIL073C, strain SPO22, active compounds read low",0.95
same,normalized growth,"locus YIL125W, strain kgd1, active compounds read low",1.04
same,normalized growth,"locus YIR030C, strain dcg1, active compounds read low",1.03
same,normalized growth,"locus YJL092W, strain hpr5, active compounds read low",1.03
same,normalized growth,"locus YJL095W, strain BCK1 (second series), active compounds read low",1.01
same,normalized growth,"locus YJL095W, strain BCK1, active compounds read low",0.959 and 1.05
same,normalized growth,"locus YJL115W, strain asf1, active compounds read low",1.01
same,normalized growth,"locus YJL129C, strain trk1, active compounds read low",1.01
same,normalized growth,"locus YJL134W, strain LCB3, active compounds read low",1.01
same,normalized growth,"locus YJL154C, strain vps35, active compounds read low",1.01
same,normalized growth,"locus YJL164C, strain tpk1, active compounds read low",1.03
same,normalized growth,"locus YJL166W, strain qcr8, active compounds read low",1.02
same,normalized growth,"locus YJL168C, strain set2, active compounds read low",1.01
same,normalized growth,"locus YJL187C, strain SWE1 (second series), active compounds read low",0.975
same,normalized growth,"locus YJL187C, strain SWE1, active compounds read low",0.987
same,normalized growth,"locus YJR043C, strain POL32, active compounds read low",1.02

# Reference: PubChem BioAssay AID1159580 (chemical genetic matrix, 2015)
